# Experimental data taken from PubChem BioAssay AID720650 (Broad Institute, 2013).
# Values without a mark were called inactive. Activity calls are given as the source filed them. No rule for the calls is given here.
# Assay: C difficile toxins, biochemical counterscreen, UDPG substrate absence, confirmatory dose response (AID 720650)
# Conditions: series mostly up to 19.5 µM
row,SMILES,AC50
1,Cc1cc(C(=O)NNc2ccc(C)c(C)c2)no1,0.287 µM (active)
2,COC(=O)C(Cc1ccccc1)NC(=O)CSc1nc(C)cc(=O)[nH]1 (centres undefined),inactive
3,COc1cc2[nH]c(=S)n(Cc3cccs3)c(=O)c2cc1OC,inactive
4,N=C(N)c1ccc(N=Nc2c(O)ccc3c2[nH]c2ccccc23)cc1,inactive
5,CSc1ccc(/C=N/N2CCN(Cc3ccc(Cl)cc3)CC2)cc1,inactive
6,Clc1ccc(-c2nc3ccc(Cl)cn3c2Cc2ccccc2)cc1,inactive
7,CC(C)(C)C(=O)C1=C(O)C(=O)N(c2ccccc2)C1c1ccccc1 (centres undefined),> 39 µM
8,C[C@H](CO)N1C[C@H](C)[C@@H](CN(C)CC2CCCCC2)Oc2ccc(NC(=O)CCN3CCOCC3)cc2C1=O,inactive
9,O=C(O)c1ccc(/C=N/NC(=S)NCCN2CCOCC2)cc1,inactive
10,O=C(C[C@@H]1CC[C@@H]2[C@H](COC[C@@H](O)CN2C(=O)Nc2ccc(Cl)c(Cl)c2)O1)NCc1ccncc1,inactive
11,CC(=O)Nc1ccccc1O,18.4 µM (active)
12,COc1ccc(C(=O)Nc2ccc3c(c2)C(=O)N(C)[C@@H]2CC[C@H](CC(=O)NCC4CC4)O[C@H]2CO3)cc1,inactive
13,CCNC(=O)C[C@H]1CC[C@@H]2[C@H](COc3ccc(NC(=O)c4ccc5c(c4)OCO5)cc3C(=O)N2C)O1,> 42 µM
14,CC1(C)CCC/C(=C\c2ccccc2)C1=O,inactive
15,COc1ccc(NC(=O)CN(C)C(=O)c2cccc(NS(=O)(=O)c3ccc(Br)cc3)c2)cc1,inactive
16,CC[C@H](C)[C@@H]1NC(=O)c2cc([N+](=O)[O-])cc(I)c2NCC[C@@H](C(N)=O)NC(=O)[C@H](CCCN=C(N)N)NC1=O,inactive
17,COc1ccc(/C=C/c2onc(C)c2S(=O)(=O)N2CCC(C(=O)N3CCCCCC3)CC2)cc1,inactive
18,COC(=O)c1ccc(OC(=O)c2ccc(OC)cc2)c(OC)c1,inactive
19,Cc1cc(C(C)(C)C)cc(CN2CCN(S(=O)(=O)c3cccs3)CC2)c1O,inactive
20,CC1CCN(CCCn2c(=S)[nH]c3c(sc4ccccc43)c2=O)CC1,> 39 µM

row,SMILES,AC50
1,COc1ccc(/C=C\c2onc(C)c2S(=O)(=O)N2CCC(C(=O)NCCC(C)C)CC2)cc1,inactive
2,Cc1c(O)ccc(NC(=O)/C=C/c2ccccc2)c1C,> 39 µM
3,O=C(NN=Cc1cc(Br)c(O)c(Br)c1)c1ccccc1NS(=O)(=O)c1cccs1,inactive
4,CC(=O)c1ccc(Nc2ccc(-c3ccccc3F)nn2)cc1,> 39 µM
5,N/C(=N\N=C\c1ccc(O)cc1)c1nonc1N,5.49 µM (active)
6,O=C(C[C@@H]1C[C@H]2c3cc(NC(=O)c4ccc5c(c4)OCO5)ccc3O[C@H]2[C@H](CO)O1)NCc1cccc(F)c1,inactive
7,COc1cc(/C=N/NC2=NCCCCC2)ccc1O,inactive
8,O=C(C1CCOCC1)N1CC[C@@H]2[C@@H](CO)Nc3ccc(-c4ccc(F)cc4)cc3[C@@H]21,22 µM (active)
9,O=C(c1cn(-c2ccccc2)nc1-c1ccncc1)n1nnc2ccccc21,inactive
10,CC(C)NC(=O)N1CC[C@@H]2[C@H]1c1cc(-c3ccccc3)ccc1N(C)[C@H]2CO,5.77 µM (active)
11,COc1ccc(S(=O)(=O)N2CCOCC2)cc1NC(=O)COC(=O)c1[nH]c(C)c(C(C)=O)c1C,> 39 µM
12,O=C(c1ccccc1F)N1CCN(c2ccc([N+](=O)[O-])c3cccnc23)CC1,inactive
13,O=C(CSc1cccc2cccnc12)N/N=C/c1ccc(O)cc1,11.1 µM (active)
14,Cc1cc(NC(=O)CCCN2C(=O)c3cccc4cccc(c34)C2=O)no1,inactive
15,CC(C)c1cc(CN2CCN(Cc3ccc(F)c(F)c3)C(CCO)C2)[nH]n1 (centres undefined),inactive
16,CCN1CC(CNCc2cn(-c3ccc(OC)cc3)nc2-c2ccccc2Cl)CC1=O (centres undefined),inactive
17,Cc1cc(N/N=C/c2ccc(O)cc2O)nc(N2CCOCC2)n1,> 39 µM
18,Cc1ccc(S(=O)(=O)N2CC(CO)=CCC2c2ccccc2)cc1 (centres undefined),8.79 µM (active)
19,CN(C)CCNc1ccc(CO)c2sc3ccc(O)cc3c(=O)c12,6.06 µM (active)
